Source: PubChem BioAssay AID651718 (The Scripps Research Institute Molecular Screening Center, 2012)
Out of some 360,000 compounds screened, about 2,700 (0.75%) were called active. Shown is part of a subset that was picked to be rich in actives. A number with no mark means an inactive call. Cut-off read from the data, not from the text of the source: active = inhibition above about 4.5%; inactive = the rest.

Tested on: Methionine sulfoxide reductase A (Bos taurus)
Experiment: inhibition of methionine sulfoxide reductase A – biochemical, absorbance, bovine, HTS, primary screen (AID 651718);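 note: 0% = vehicle wells with enzyme and 100% = reference inhibitor wells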
Details: purified bovine MsrA, absorbance read-out; at 15.5 µM; stronger effect = higher value

SMILES	inhibition
O=C(NCc1ccccc1)[C@H]1CCCN1C(=O)[C@H]1CCCN1C(=O)N1CCOCC1	-0.41%
CN(C)c1nc(N)nc(CSc2ccccn2)n1	0.24%
O=C(COC(=O)COc1cc(Cl)c(Cl)cc1Cl)NC1CC1	3.33%
COc1ccc(C(=O)NNC(=O)c2cnccn2)cc1[N+](=O)[O-]	3.54%
Cc1cc(Cl)ccc1OCc1nc(-c2ccncc2)no1	0.44%
CNC(=S)N/N=C/c1ccc(N2CCOCC2)s1	3.27%
CNC(=O)/C(=C\C=C\c1ccccc1)NC(=O)c1ccc([N+](=O)[O-])cc1	5.69% (active)
COc1ccc(CCNC(=O)c2ccccc2-c2ccccc2C(=O)O)cc1OC	-1.11%
O=C(NS(=O)(=O)c1cccs1)[C@H]1O[C@@H](n2ccc(=O)[nH]c2=O)[C@H](O)[C@@H]1O	-0.74%
Cc1c(Cl)c([N+](=O)[O-])nn1Cc1ccc(C(=O)N/N=C\c2cc(Cl)ccc2O)o1	0.28%
COc1ccc(C2C(C(C)=O)=C(O)C(=O)N2CCc2c[nH]c3ccccc23)cc1 (centres undefined)	2.78%
Cc1oc2c(c1C(=O)N1CCOCC1)C(=O)c1ccccc1C2=O	14.1% (active)
COc1cccc(NC(=O)N(C)C[C@@H]2OCc3cn(nn3)CCCC(=O)N([C@@H](C)CO)C[C@H]2C)c1	0.43%
CC1(C(=O)NS(=O)(=O)c2cccc(OC(F)F)c2)CCN1C(=O)C1CC1 (centres undefined)	0.29%
O=C(CC(=O)c1cccnc1)c1ccccc1	2.87%
COc1ccccc1C(=O)N1O[C@]23C=C[C@]14C[C@@H](O)CC[C@]4(C)C2CC[C@]1(C)[C@@H]([C@H](C)/C=C/[C@H](C)C(C)C)CC[C@H]13 (some centres undefined)	-0.78%
COC(=O)[C@]12C[C@H](CC(=O)NCCc3ccccc3OC)C(=O)N(Cc3ccccc3)C1=C[C@H](C(C)C)O[C@@H]2C1CC1	0.87%
CSc1ccc(/C=C2\NC(=O)NC2=O)cc1	7.41% (active)
Cc1n[nH]c(=O)nc1N/N=C/c1cccs1	5.54% (active)
CC(=O)Nc1ccc(S(=O)(=O)N(C)c2ccc(OCC(=O)OCC(=O)N3CCCCC3)cc2)cc1	-0.39%
CCN(CC)c1ccc(/C=N/NC(=O)CNC(=O)c2cccnc2)cc1	4.63% (active)
Cc1ccc(S(=O)(=O)c2c[nH]c3ccc(Cl)cc3c2=O)cc1	-0.29%
CCOc1cc(/C=C2\C(=N)N3N=C(C)SC3=NC2=O)ccc1OCCOc1ccccc1	-1.53%
Brc1ccc(COCCc2cn(Cc3ccccc3)c3ccccc23)cc1	-0.08%
